# A selection: hits, their analogues and other compounds. The true share with any hit is near 10%.
# BAZ2B block: qHTS Assay for Inhibitors of BAZ2B; Bromodomain adjacent to zinc finger domain protein 2B (Homo sapiens), Q9UIF8; AlphaScreen BAZ2B-H3K14Ac peptide displacement; Potency, µM (top dose mostly 114 µM), inactives show at the highest dose activity change, negative = inhibition, usual class: inhibitors; 4.4% of 360,000 active; AID 504333, 2011; note: % is set by controls: 0 for no effect and ±100 for the full control effect; nearly all actives have a fitted effect of over 60% in size
#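 AlphaScreen displacement: compounds (up to 110uM) incubated 30 min at room temperature with a preformed 50 nM BAZ2B/50 nM biotinylated H3K14Ac peptide complex in PBS pH 7.4 with Tween-20. Donor and acceptor beads at 10 ug/mL final added, 20 min light-protected before reading.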
# JMJD2A Tudor: qHTS Assay for Inhibitors of JMJD2A-Tudor Domain; Lysine-specific demethylase 4A (Homo sapiens), O75164; AlphaScreen JMJD2A-Tudor / H3K4me3 peptide binding; Potency, µM (highest dose often 114 µM), for inactives: at the highest dose activity change, negative = inhibition, most hits filed as inhibitors; 4.4% of 390,000 active; note: % is set by controls: 0 for no effect and ±100 for the full control effect; nearly all actives have a fitted effect of over 50% in size
# HP1b chromo inh: HTS for Inhibitors of HP1-beta Chromodomain Interactions with Methylated Histone Tails. Potency, µM (series often up to 114 µM), for the others: top-dose activity change, negative = inhibition, hits mostly inhibitors. Chromobox protein homolog 1 (Homo sapiens), P83916. 0.56% of 390,000 active. AID 540317, 2011. AlphaScreen HP1-beta / biotin-H3K9me3 peptide binding; note: nearly all actives have a fitted effect of over 70% in size
#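 AlphaScreen: HP1-beta (50 nM) preformed 30 min with biotin-H3(1-18)K9me3 peptide (50 nM) in PBS pH 7.4, 0.01% Tween-20. Compound added for 30 min at RT, then streptavidin donor/nickel chelate acceptor beads (10 ug/mL) for 30 min.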
# GLS inh: qHTS for Inhibitors of Glutaminase (GLS); AID 624170, 2012; Potency, µM (titrated, usually from 45.5 µM), for inactives: top-dose activity change, negative = inhibition, most hits filed as inhibitors; GLS enzymatic activity, qHTS titration; 0.21% of 410,000 active; note: % is set by controls: 0 for no effect and ±100 for the full control effect
#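 Coupled fluorescence readout: glutamate oxidase/HRP/Amplex Red detect glutamate formed by hKGA from L-glutamine (1 mM solution added). Buffer 45 mM KH2PO4 pH 8.2, 0.02% Tween-20; reads at t0 and 30 min RT.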
# G9a inh: qHTS Assay for Inhibitors of Histone Lysine Methyltransferase G9a; Potency, µM (highest dose often 102 µM), for the others: top-dose activity, negative = inhibition, hits mostly inhibitors; AID 504332, 2011; G9a H3K9 monomethylation, AlphaScreen, 2 h; 8.8% of 350,000 active; note: % is set by controls: 0 for no effect and ±100 for the full control effect; nearly all actives have a fitted effect of over 75% in size
#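 Compounds were preincubated with 20 nM G9a for 15 min, after which biotinylated H3K9 peptide (500 nM) and SAM (20 uM) started a 2 h room-temperature reaction. Monomethylated product was quantified by antibody-based AlphaScreen chemiluminescence.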
# An asterisk follows results filed as active; ? = inconclusive; nt = not tested or not shown; [ ] = another dose, or the depositor's remark. Calls come from the whole dose curve; as a rule, active = well fitted curve in the direction sought with a large enough effect; inconclusive = small, poorly fitted or top-dose-only effect, or another doubt; inactive = no such curve, though single readings can be large; an effect the other way counts as inactive or inconclusive. Potency is the fitted concentration of half-maximal effect.
SMILES,BAZ2B block,JMJD2A Tudor,HP1b chromo inh,GLS inh,G9a inh
CN(c1ccc(-c2csc(NC(=O)CCCc3nc4ccccc4c(=O)[nH]3)n2)cc1)S(C)(=O)=O,nt,nt,nt,-1%,nt
O=C(O)CCN1C(=O)/C(=C2\C(=O)N(Cc3ccccc3Cl)c3ccccc32)SC1=S,7.9µM*,nt,nt,nt,?
CN(C)c1ccc(NC(=O)CN2C(=O)CC(c3ccccc3)=Nc3ccccc32)cc1,-5%,-11%,7%,5%,2µM*
CN(C)c1ccc(/C=C/C(=O)c2ccccc2O)cc1,nt,10µM*,13µM*,55%,8.9µM*
COc1ccc(OCC(=O)OCC(=O)Nc2ccc3[nH]c(=O)[nH]c3c2)cc1,-4%,-11%,19%,0%,8.9µM*
Cc1occc1C(=O)Nc1c(F)c(F)c(F)c(F)c1F,18%,1%[11.4 µM],-21%,-3%,14µM*
O=C(NC1CC(=O)N(c2cccc(F)c2)C1)c1cc2ccccc2o1 (stereo unspecified),5%,1%,24%,0%,-9%[59 µM]
c1ccc(-c2nnc(-c3ccccn3)nn2)nc1,nt,-24%[11.4 µM],38%,-3%,nt
CC(=O)n1c2ccccc2c2ccccc21,12%,21%,61%,-1%,100%[59 µM]
Cc1ccc(C)c(S(=O)(=O)NCc2ccc(C(=O)N3CCN(c4ccccc4)CC3)cc2)c1,-28%,-35%,-13%,4%,-6%
O=C1C(=Cc2cccn2-c2ccc(O)cc2)C(=O)c2ccccc21,?,-7%,28%,-4%,nt
CCOC(=O)NC1(NC(C)C)Oc2ccccc2O1,7%,7%[11.4 µM],-24%,55%,10µM*
c1cc2c(cc1C1CCCCC1)c1c3n2CCN=C3CCC1,0%,?,-10%,-6%,?
CCOc1ccc2oc(C(=O)NCC(c3ccco3)N(C)C)c(C)c2c1 (stereo unspecified),-20%,-19%,9%,1%,?
CC(C)(C)C1CCc2c(sc(NC(=O)c3ccco3)c2C(=O)Nc2ccccc2Cl)C1 (stereo unspecified),5%,-5%,38%,-7%,-37%[59 µM]
CCOc1ccc(NC(=S)NCc2ccc3c(c2)OCO3)cc1,?,-27%,23%,0%,10µM*
CCOc1ccccc1N1CCN(C(=O)c2ccc3[nH]c4c(c3c2)CCCC4)CC1,40µM*,45µM*,?,19%,40µM*
C1=C(c2ccccc2)CCN(c2nc3ccccc3n3cnnc23)C1,6%,-34%,-1%,0%,22µM*
COc1ccccc1NC(=O)c1ccc(NC(=O)c2ccco2)cc1,0%,-3%,31%,0%,?
COc1ccccc1N1CCN(C(=O)c2cc3cc(C)ccc3[nH]2)CC1,-39%,-14%,8%,1%,1%[0.501 µM]
Cc1ccccc1CNCc1cccnc1,7%,-9%,-3%,8%,0%[59 µM]
COc1ccc2c(c1)-c1nc(/N=C/c3cccc(OC)c3O)sc1CC2,50µM*,?,?,17%,18µM*
Cc1ccc(Cl)cc1NC(=O)Cn1c(=O)c(CNc2ccccc2)cc2cc3c(cc21)OCCO3,-22%,-29%,6%,-14%,7.9µM*
CCCCn1c(-c2csc3c2CCCC3)n[nH]c1=S,-31%,40µM*,-5%,?,?
Cc1ccc(S(=O)(=O)N2CCN(C(=O)CN3C(=O)NC4(CCCC4)C3=O)CC2)c(C)c1,8%,-13%,-2%,1%,10%[0.501 µM]
COc1cccc(-c2cc(C(=O)Nc3cc(OC)c(OC)c(OC)c3)on2)c1,-34%,?,1%,-16%,-40%[59 µM]
CC1(C)CC(NC(=S)NCc2ccc3c(c2)OCO3)CC(C)(C)N1,56µM*,nt,nt,nt,40µM*
CCCCn1cnc2c(SCc3ccc(Cl)cc3)nc(N)nc21,nt,-13%,26%,-15%,nt
CCCCC(=O)N=c1sc2cc(S(C)(=O)=O)ccc2n1C,5%,-3%,35%,-13%,-7%

# High-throughput results: PubChem BioAssay, National Center for Advancing Translational Sciences (NCATS)
